Screening data deposited in PubChem BioAssay by The Scripps Research Institute Molecular Screening Center.
pPAFAH inh = pPAFAH (human) enzyme inhibition | Q13093 | recombinant pPAFAH, FP-rhodamine probe fluorescence polarization | inhibition, % at 3.39 µM | 330,000 compounds, 1.5% hits;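 active = inhibition above the mean inhibition across the screen plus 3 SD, cut at about 25% in these data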;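 also: inhibitors block binding of the rhodamine activity-based probe so polarization drops; 0% = enzyme with DMSO and 100% = wells lacking pPAFAH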
PAFAH1B2 FP inh = inhibitors of human PAFAH1B2. inhibition, % at 3.39 µM. 340,000 compounds, 1.2% hits. P68402. recombinant PAFAH1B2, FP-rhodamine activity probe, fluorescence polarization;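 active = inhibition above the mean of all tested compounds plus 3 SD, cut at about 24% in these data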;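 also: 0% = enzyme with DMSO and 100% = wells lacking PAFAH1B2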
Target sequence (P68402 whole entry, looked up): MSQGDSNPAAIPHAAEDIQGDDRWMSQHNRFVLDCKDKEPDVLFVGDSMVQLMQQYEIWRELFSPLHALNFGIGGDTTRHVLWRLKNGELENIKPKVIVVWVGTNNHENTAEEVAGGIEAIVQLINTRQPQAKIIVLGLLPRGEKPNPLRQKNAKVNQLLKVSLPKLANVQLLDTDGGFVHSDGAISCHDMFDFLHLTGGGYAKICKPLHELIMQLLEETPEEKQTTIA
Fam108B inh = counter-screen for RBBP9 inhibitors: inhibitors of mouse Fam108B | recombinant Fam108B, FP-Rh probe fluorescence polarization | inhibition, % at 9.51 µM | 300,000 compounds, 0.33% hits;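 active = inhibition above the screen mean inhibition plus 3 SD, computed separately per campaign, cut at about 18% in these data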;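 also: inhibitors lower polarization as less probe binds the enzyme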
PAFAH2 inh = inhibitors of human PAFAH2; inhibition, % at 3.39 µM; 340,000 compounds, 0.99% hits; AID 492956; Q99487; recombinant PAFAH2, FP-rhodamine activity probe, fluorescence polarization;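 active = inhibition above the mean over all tested compounds plus 3 SD, cut at about 30% in these data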;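 also: inhibitors block probe labeling of enzyme so polarization drops; 0% = enzyme with DMSO and 100% = wells lacking PAFAH2 protein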
PAFAH1B3 inh = PAFAH1B3 (human) inhibition; Q15102; recombinant PAFAH1B3, FP-rhodamine probe, fluorescence polarization; inhibition, % at 3.39 µM; 340,000 compounds, 0.28% hits; AID 492972;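 active = inhibition above the screen-wide average of all tested compounds plus 3 SD, cut at about 25% in these data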;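 also: 0% = enzyme with DMSO only and 100% = wells lacking PAFAH1B3 protein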
Target sequence (Q15102 whole entry, looked up): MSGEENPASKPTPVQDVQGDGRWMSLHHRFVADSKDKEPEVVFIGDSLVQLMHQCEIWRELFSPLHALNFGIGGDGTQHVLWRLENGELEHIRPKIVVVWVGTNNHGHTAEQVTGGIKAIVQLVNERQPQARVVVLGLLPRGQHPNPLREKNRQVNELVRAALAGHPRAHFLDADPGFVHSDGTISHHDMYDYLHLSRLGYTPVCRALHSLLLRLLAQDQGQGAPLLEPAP
PME-1 primary = blocks human protein phosphatase methylesterase 1 | 320,000 compounds, 0.53% hits | inhibition, % at 5.9 µM | recombinant PME-1, FP-Rh probe fluorescence polarization | Q9Y570;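 active = inhibition above the campaign mean of all compounds plus 3 SD, cut at about 26% in these data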;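 also: competitive labeling of PME-1 active site by serine hydrolase directed probe; 0% = PME-1 with DMSO and 100% = wells lacking PME-1 enzyme; inhibitors block probe labeling so polarization falls and inhibition rises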
PAFAH2 FP conf = PAFAH2 (human) inhibition, confirmed; shares compounds with PAFAH2 inh; recombinant PAFAH2, FP-rhodamine activity probe, fluorescence polarization; inhibition, % at 3.39 µM; 2,300 compounds, 65% hits;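 active = mean inhibition over three repeats above a set limit taken from the earlier primary screen, cut at about 30% in these data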;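 also: inhibitor blocks binding of rhodamine activity probe so polarization falls; 0% = enzyme with DMSO and 100% = wells lacking PAFAH2 protein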
* marks the source's active call; other numbers are inactive results; nt = no result given. Only some compounds are listed: those with a hit (about 2.8% of all), similar ones and a draw of the others.

SMILES | pPAFAH inh | PAFAH1B2 FP inh | Fam108B inh | PAFAH2 inh | PAFAH1B3 inh | PME-1 primary | PAFAH2 FP conf
COc1cccc(NC(=O)COC(=O)C2CC2)c1 | 1 | 4 | nt | 69* | 8 | nt | 57*
CCS(=O)(=O)c1ccc(O)c(NC(=O)NC2CCCCC2)c1 | 10 | 8 | 2 | 81* | 0 | 1 | 64*
C=C1CCN([C@H](C(=O)OCc2ccc(C)cc2)C(C)C)S(=O)(=O)c2ccccc21 | 2 | 1 | 6 | 126* | 8 | 0 | 0
CN1C(=CC=C2C=C(I)C(=O)C(I)=C2)C(C)(C)c2ccccc21 | nt | -248 | nt | -333 | -386 | nt | nt
CCOc1ncccc1C(=O)OCC(=O)Nc1ccc(Cl)cn1 | 24 | 3 | nt | 46* | 6 | nt | 29
COc1ccc(S(=O)(=O)N2CCCCCC2)cc1C(=O)N1CCN(c2ccccc2C)CC1 | 7 | 5 | nt | 15 | 9 | 1 | nt
C/C=C/C(=O)OCC(=O)Nc1ccccc1Br | 3 | -4 | 4 | 33* | 20 | 1 | 20
O=C(COc1ccccc1Cl)Nc1ccc2oc(=O)ccc2c1 | 4 | 2 | -2 | 9 | 2 | -2 | nt
Cc1ccc(C(=O)CSc2nn3c(=O)c(C(C)(C)C)nnc3s2)cc1 | 0 | 7 | 3 | 2 | 15 | 1 | nt
Cc1nc2c(cc1N)nc(C)n2Cc1ccccc1 | 5 | 4 | -3 | 0 | 2 | 2 | nt
C=CCn1c(C)cc(C(=O)COC(=O)c2ccc3c(c2)NC(=O)CS3)c1C | 11 | 5 | 0 | 41* | 13 | -9 | 28
COc1ccc(CCNC(=O)CCn2c(SCC(=O)N3CCCC3)nc3ccccc3c2=O)cc1OC | 4 | 6 | 1 | 8 | 8 | 0 | nt
Cc1ccc(C(=O)OCC(=O)Nc2cccc(S(=O)(=O)N3CCOCC3)c2)o1 | -1 | 6 | nt | 28 | 8 | 1 | nt
O=C(N/N=C/c1ccc2c(c1)OCO2)C(=O)Nc1ccccc1Cl | nt | -6 | nt | -6 | 16 | nt | nt
O=C(COC(=O)/C=C/c1ccccc1)Nc1cccc(Oc2ccccc2)c1 | -6 | -17 | -37 | 36* | -3 | -45 | 32*
Cc1cc(C(=O)OCC(=O)Nc2ccc(F)cc2)c(C)o1 | 7 | 1 | -2 | 79* | 6 | 1 | 78*
CCN(CC)S(=O)(=O)c1cccc(-n2c(O)c(C=Nc3ccccc3C(=O)O)c3ccccc3c2=O)c1 | 10 | 3 | 3 | 89* | 0 | 1 | 73*
N/C(Cc1ccc(Cl)cc1Cl)=N\OC(=O)c1cccs1 | 7 | 14 | -4 | 88* | 3 | 4 | 84*
CNC(=O)COC(=O)/C=C/c1cccs1 | 1 | -1 | -1 | 3 | 5 | -4 | nt
COc1ccc(NC(=O)c2ccc(-c3nn(C)c(=O)c4ccccc34)cc2)cc1 | 3 | 0 | -8 | 35* | 19 | -2 | 8
COCCC(=O)N1CCC(Oc2ccc(C(=O)N3CCCC(CCCO)C3)cc2)CC1 (configuration not stated) | -1 | 5 | 3 | 0 | 0 | -5 | nt
O=C(COC(=O)c1ccc(O)cc1)Nc1ccccc1-c1ccccc1 | 6 | 7 | -4 | 46* | 9 | -12 | 39*
O=C(COC(=O)c1cc(Cl)nc(Cl)c1)NCCc1ccc(F)cc1 | 2 | 3 | nt | 5 | 9 | nt | nt
COc1ccc(C(=O)NCCc2nnc3ccc(SCC(=O)NCCc4ccc(OC)c(OC)c4)nn23)cc1 | 0 | 1 | -1 | -4 | 7 | 4 | nt
O=Cc1ccc(OC(=O)CCCCC(=O)Oc2ccc(C=O)cc2)cc1 | -2 | 4 | -4 | 34* | 0 | 3 | 2
SMILES | pPAFAH inh | PAFAH1B2 FP inh | Fam108B inh | PAFAH2 inh | PAFAH1B3 inh | PME-1 primary | PAFAH2 FP conf
CC1CCCC(NC(=O)COC(=O)/C=C/c2ccco2)C1C (configuration not stated) | 8 | 0 | nt | 86* | 6 | 0 | 79*
Cc1ccc(S(=O)(=O)N2CCN(C(=O)/C=C/c3ccco3)CC2)cc1 | 6 | 5 | 1 | 7 | -11 | 0 | nt
N#Cc1ccccc1NC(=O)COC(=O)c1ccc2c(c1)OCO2 | 4 | 4 | nt | 62* | 8 | 1 | 53*
COC(=O)c1noc(C)c1-c1ccnn1C(=O)c1ccc(C)cc1 | -3 | -3 | 2 | 54* | 6 | -2 | 33*
O=C(COC(=O)c1ccc(O)cc1)NCCC1=CCCCC1 | 13 | 3 | -7 | 57* | 6 | -4 | 50*
COc1ccccc1C/C(N)=N/OC(=O)c1cccs1 | 12 | -2 | 2 | 81* | 4 | -3 | 75*
CCc1noc(C)c1C(=O)N(CC)CC(=O)NCc1ccc(Cl)cc1 | -3 | 9 | nt | -3 | 13 | -7 | nt
O=Nc1c(O)ccc2cc(S(=O)(=O)O)ccc12 | nt | 10 | nt | 4 | 23 | nt | nt
CN(Cc1ccccc1)C(=O)[C@H]1CCC(=O)N1Cc1ccco1 | nt | 3 | nt | 1 | 6 | nt | nt
COc1cccc(/C=C/C(=O)OCC(=O)NC2CCCCCCC2)c1 | 14 | 7 | nt | 96* | 1 | nt | 82*
Cc1cccc(C(=O)OCC(=O)NC(C)CCc2ccccc2)c1 (configuration not stated) | 7 | 0 | -1 | 46* | 3 | 6 | 31*
CC(=O)Nc1ccc(C(=O)OCc2ccc(F)cc2Cl)cc1 | 5 | -1 | -2 | 19 | -5 | 2 | nt
O=C(OCC(=O)N1CCc2ccccc21)c1ccccc1 | 1 | 1 | 1 | 47* | 0 | 2 | 38*
Cc1cc(C(=O)OCC(=O)Nc2ccc(F)c(F)c2F)c(C)o1 | 9 | 6 | 5 | 52* | 3 | -3 | 50*
O=C(C=P(c1ccccc1)(c1ccccc1)c1ccccc1)c1ccccc1-c1ccccc1C(=O)C=P(c1ccccc1)(c1ccccc1)c1ccccc1 | nt | -2 | nt | 5 | 14 | nt | nt
Cc1ccc(N2CCN(C(=O)c3ccccc3NC(=O)C3CC=CCC3C(=O)O)CC2)cc1 (configuration not stated) | 0 | 2 | -7 | 66* | 7 | -1 | 57*
COc1ccc(NC(=O)CNC(=O)c2nn(-c3ccc(OC)cc3OC)c(=O)c3ccccc23)c(OC)c1 | 4 | -2 | -4 | -8 | 2 | -6 | nt
COc1ccc2[nH]c(C(=O)O)c(CCN3C(=O)c4ccc(C(=O)O)cc4C3=O)c2c1 | 4 | -3 | -8 | -5 | 0 | 1 | nt
COc1cccc2sc(Nc3nnc(-c4ccc(F)cc4)o3)nc12 | 18 | 11 | 3 | 65* | 15 | 18 | 20
Cc1ccc(C(=O)OCC(=O)NCc2ccc3c(c2)OCO3)cc1S(=O)(=O)N1CCOCC1 | 14 | 3 | nt | 10 | 7 | nt | nt
COc1ccc(/C=C/C(=O)OCC(=O)NCCc2ccccc2)c(OC)c1 | 17 | -2 | nt | 76* | 5 | nt | 60*
